How the values were obtained:
[1] = target: T1, Serine/threonine-protein kinase TBK1 (Homo sapiens) (UniProt Q9UHD2); details: at 1 µM;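 further: values are mean inhibition of TBK1, screened as part of the GSK published kinase inhibitor set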
T1 sequence (whole entry): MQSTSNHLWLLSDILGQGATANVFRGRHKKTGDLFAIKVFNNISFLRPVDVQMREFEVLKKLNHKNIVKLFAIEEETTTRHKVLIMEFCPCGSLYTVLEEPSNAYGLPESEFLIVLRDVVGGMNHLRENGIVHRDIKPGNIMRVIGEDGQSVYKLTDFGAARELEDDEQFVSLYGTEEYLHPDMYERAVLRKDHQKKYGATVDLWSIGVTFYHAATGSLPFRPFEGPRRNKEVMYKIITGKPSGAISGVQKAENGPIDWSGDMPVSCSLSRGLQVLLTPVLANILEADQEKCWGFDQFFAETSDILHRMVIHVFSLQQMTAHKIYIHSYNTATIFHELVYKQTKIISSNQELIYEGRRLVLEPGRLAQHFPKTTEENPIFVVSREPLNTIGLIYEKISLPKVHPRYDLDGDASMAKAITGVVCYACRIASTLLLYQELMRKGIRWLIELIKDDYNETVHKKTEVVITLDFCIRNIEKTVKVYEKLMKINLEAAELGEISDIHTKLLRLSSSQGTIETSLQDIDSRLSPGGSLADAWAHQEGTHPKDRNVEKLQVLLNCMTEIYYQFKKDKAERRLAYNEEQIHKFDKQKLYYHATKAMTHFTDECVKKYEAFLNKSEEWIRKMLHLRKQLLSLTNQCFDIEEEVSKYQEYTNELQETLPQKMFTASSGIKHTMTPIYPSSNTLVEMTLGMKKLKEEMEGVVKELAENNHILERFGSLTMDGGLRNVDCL

[2] = target: T2, Testis-specific serine/threonine-protein kinase 1 (Homo sapiens) (UniProt Q9BXA7); details: at 0.1 µM
T2 sequence (whole entry): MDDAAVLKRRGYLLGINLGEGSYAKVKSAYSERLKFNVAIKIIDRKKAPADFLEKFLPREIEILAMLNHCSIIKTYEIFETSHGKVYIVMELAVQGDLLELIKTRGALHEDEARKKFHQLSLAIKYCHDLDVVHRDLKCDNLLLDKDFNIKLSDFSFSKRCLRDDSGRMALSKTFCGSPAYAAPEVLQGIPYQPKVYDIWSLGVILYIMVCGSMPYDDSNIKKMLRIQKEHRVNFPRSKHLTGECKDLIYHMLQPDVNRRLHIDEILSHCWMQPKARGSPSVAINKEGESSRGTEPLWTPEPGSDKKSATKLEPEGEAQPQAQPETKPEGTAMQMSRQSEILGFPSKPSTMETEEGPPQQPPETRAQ

[3] = target: T2, Testis-specific serine/threonine-protein kinase 1 (Homo sapiens); details: at 1 µM
[4] = target: T3, Testis-specific serine/threonine-protein kinase 2 (Homo sapiens) (UniProt Q96PF2); details: at 0.1 µM
T3 sequence (whole entry): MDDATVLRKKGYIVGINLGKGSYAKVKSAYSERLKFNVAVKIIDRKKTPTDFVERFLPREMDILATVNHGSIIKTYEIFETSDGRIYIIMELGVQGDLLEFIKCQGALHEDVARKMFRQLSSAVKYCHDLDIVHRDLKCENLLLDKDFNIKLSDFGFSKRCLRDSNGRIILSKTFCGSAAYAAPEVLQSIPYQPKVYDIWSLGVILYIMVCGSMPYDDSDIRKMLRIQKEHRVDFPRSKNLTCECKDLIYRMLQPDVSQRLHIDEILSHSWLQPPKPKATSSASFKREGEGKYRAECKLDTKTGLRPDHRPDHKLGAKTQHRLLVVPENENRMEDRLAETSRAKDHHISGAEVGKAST

[5] = target: T3, Testis-specific serine/threonine-protein kinase 2 (Homo sapiens); details: at 1 µM
[6] = target: Casein kinase I isoform alpha (Homo sapiens) (UniProt P48729); details: at 0.1 µM
Casein kinase I isoform alpha (Homo sapiens), sequence (P48729 2-337 limits assumed): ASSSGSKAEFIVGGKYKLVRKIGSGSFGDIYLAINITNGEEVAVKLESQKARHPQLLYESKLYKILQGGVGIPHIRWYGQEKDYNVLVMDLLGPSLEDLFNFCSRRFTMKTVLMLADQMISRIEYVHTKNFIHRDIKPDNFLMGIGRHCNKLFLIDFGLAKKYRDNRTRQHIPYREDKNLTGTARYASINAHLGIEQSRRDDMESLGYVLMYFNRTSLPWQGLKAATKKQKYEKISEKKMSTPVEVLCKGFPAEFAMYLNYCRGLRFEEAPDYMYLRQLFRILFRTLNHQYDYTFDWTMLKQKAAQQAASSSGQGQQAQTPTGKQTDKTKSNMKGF

[7] = target: Casein kinase I isoform alpha (Homo sapiens) (UniProt P48729); details: at 1 µM
[8] = target: Casein kinase I isoform gamma-1 (Homo sapiens) (UniProt Q9HCP0); details: at 0.1 µM
Casein kinase I isoform gamma-1 (Homo sapiens), sequence (Q9HCP0 whole entry, looked up, canonical isoform): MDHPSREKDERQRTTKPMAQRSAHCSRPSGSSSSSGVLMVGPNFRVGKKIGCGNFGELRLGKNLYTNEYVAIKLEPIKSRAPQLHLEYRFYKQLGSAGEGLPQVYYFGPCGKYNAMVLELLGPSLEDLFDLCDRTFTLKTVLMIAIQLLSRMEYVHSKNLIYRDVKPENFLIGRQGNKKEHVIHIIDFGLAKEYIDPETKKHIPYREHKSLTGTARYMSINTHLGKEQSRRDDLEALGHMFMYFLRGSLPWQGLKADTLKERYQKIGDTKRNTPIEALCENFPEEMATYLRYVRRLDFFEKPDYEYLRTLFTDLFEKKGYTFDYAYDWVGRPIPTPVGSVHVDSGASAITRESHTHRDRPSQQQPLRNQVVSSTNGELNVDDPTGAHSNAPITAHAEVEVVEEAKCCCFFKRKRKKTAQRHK

[9] = target: Casein kinase I isoform gamma-1 (Homo sapiens) (UniProt Q9HCP0); details: at 1 µM
[10] = target: Casein kinase I isoform gamma-2 (Homo sapiens) (UniProt P78368); details: at 0.1 µM
Casein kinase I isoform gamma-2 (Homo sapiens), sequence (P78368 whole entry, looked up, canonical isoform): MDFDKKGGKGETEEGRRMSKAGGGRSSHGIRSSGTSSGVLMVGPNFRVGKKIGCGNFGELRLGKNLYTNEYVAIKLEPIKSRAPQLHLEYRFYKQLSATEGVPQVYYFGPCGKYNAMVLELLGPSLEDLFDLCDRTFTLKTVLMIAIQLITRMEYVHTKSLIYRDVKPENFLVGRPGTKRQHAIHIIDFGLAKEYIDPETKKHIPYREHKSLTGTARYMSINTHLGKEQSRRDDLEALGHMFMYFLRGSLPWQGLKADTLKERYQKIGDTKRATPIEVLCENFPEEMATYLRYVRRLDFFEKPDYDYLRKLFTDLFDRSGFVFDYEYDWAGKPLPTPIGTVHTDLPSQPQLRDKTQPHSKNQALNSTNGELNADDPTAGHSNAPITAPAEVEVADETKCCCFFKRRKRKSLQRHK

[11] = target: Casein kinase I isoform gamma-2 (Homo sapiens) (UniProt P78368); details: at 1 µM
[12] = target: Casein kinase I isoform gamma-3 (Homo sapiens) (UniProt Q9Y6M4); details: at 0.1 µM
Casein kinase I isoform gamma-3 (Homo sapiens), sequence (Q9Y6M4 whole entry, looked up, canonical isoform): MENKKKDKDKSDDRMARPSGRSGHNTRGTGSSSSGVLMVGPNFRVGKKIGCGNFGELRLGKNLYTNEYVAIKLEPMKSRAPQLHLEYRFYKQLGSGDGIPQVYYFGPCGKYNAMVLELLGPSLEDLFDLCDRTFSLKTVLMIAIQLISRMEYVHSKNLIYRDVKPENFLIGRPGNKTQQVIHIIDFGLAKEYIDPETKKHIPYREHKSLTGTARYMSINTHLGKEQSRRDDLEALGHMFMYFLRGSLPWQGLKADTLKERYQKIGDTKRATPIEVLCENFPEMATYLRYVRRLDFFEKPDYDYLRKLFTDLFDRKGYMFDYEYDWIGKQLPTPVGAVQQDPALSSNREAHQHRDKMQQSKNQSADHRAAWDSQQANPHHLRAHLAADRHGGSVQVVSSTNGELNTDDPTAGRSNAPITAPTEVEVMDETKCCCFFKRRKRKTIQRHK

[13] = target: Casein kinase I isoform gamma-3 (Homo sapiens) (UniProt Q9Y6M4); details: at 1 µM
[14] = target: Cyclin-dependent kinase 1 (Homo sapiens) (UniProt P06493); details: at 0.1 µM
Cyclin-dependent kinase 1 (Homo sapiens), sequence (P06493 whole entry, looked up): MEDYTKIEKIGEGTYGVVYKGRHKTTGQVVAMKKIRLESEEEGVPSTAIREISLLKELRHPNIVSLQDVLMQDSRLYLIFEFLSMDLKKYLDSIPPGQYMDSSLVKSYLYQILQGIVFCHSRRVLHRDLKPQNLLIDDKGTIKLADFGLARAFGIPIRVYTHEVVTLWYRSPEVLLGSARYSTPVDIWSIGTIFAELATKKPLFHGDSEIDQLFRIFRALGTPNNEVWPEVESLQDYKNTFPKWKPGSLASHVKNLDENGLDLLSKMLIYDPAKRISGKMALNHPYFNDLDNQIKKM

[15] = target: Cyclin-dependent kinase 1 (Homo sapiens) (UniProt P06493); details: at 1 µM
[16] = target: Cyclin-dependent kinase 2 (Homo sapiens) (UniProt P24941); details: at 0.1 µM
[17] = target: Cyclin-dependent kinase 2 (Homo sapiens) (UniProt P24941); details: at 1 µM
[18] = target: Cyclin-dependent kinase 2 (Homo sapiens) (UniProt P24941); details: at 0.1 µM; remark: listed apart in the source
[19] = target: Cyclin-dependent kinase 2 (Homo sapiens) (UniProt P24941); details: at 1 µM; remark: listed apart in the source
[20] = target: CDK3/Cyclin E (Homo sapiens) (UniProt P24864+Q00526); details: at 0.1 µM;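 further: reported percentages are mean inhibition values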
CDK3/Cyclin E (Homo sapiens), sequence (P24864 whole entry, looked up): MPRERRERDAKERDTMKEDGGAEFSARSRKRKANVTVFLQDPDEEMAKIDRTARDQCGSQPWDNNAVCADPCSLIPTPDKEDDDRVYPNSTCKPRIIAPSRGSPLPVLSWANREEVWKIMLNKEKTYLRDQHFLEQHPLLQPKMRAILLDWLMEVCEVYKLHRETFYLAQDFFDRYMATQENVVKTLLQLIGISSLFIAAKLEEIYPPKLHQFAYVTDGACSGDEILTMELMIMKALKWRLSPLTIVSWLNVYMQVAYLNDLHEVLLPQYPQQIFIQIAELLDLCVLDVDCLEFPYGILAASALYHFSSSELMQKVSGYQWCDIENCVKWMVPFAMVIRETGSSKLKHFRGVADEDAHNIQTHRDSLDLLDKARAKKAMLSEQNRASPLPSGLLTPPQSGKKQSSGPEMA
CDK3/Cyclin E (Homo sapiens), sequence (Q00526 whole entry, looked up): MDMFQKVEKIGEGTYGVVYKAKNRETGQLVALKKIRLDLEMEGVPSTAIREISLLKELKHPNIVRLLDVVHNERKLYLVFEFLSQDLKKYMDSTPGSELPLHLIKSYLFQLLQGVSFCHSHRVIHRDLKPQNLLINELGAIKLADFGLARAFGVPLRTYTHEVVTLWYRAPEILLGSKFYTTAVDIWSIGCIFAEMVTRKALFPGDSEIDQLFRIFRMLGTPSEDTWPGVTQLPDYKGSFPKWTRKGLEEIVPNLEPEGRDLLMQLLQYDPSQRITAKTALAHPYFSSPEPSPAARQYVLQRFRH

SMILES: NC(=O)c1ccc(Oc2nccc(-c3c(-c4ccc(F)cc4)ncn3C3CCNCC3)n2)cc1
- inhibition [1]: 4.3%
- inhibition [2]: 4.45%
- inhibition [3]: 5.29%
- inhibition [4]: 2.52%
- inhibition [5]: 2.46%
- inhibition [6]: 5.63%
- inhibition [7]: 30.3%
- inhibition [8]: 5.2%
- inhibition [9]: 9.98%
- inhibition [10]: 5.16%
- inhibition [11]: 7.07%
- inhibition [12]: 4.74%
- inhibition [13]: 9.02%
- inhibition [14]: 3.25%
- inhibition [15]: 1.41%
- inhibition [16]: 3.34%
- inhibition [17]: 3.6%
- inhibition [18]: 3.03%
- inhibition [19]: 4.26%
- inhibition [20]: -3.59%

SMILES: COc1ccc(C2=C(N3CCc4ccccc43)C(=O)NC2=O)cc1
- inhibition [1]: 7.18%
- inhibition [2]: 4.87%
- inhibition [3]: 6.13%
- inhibition [4]: 3.64%
- inhibition [5]: 3.35%
- inhibition [6]: 3.74%
- inhibition [7]: 8.77%
- inhibition [8]: 3.77%
- inhibition [9]: 4.09%
- inhibition [10]: 3.12%
- inhibition [11]: 4.63%
- inhibition [12]: 1.81%
- inhibition [13]: 3.33%
- inhibition [14]: 1.56%
- inhibition [15]: 3.2%
- inhibition [16]: 3.48%
- inhibition [17]: 3.47%
- inhibition [18]: 4.49%
- inhibition [19]: 6.31%
- inhibition [20]: 3.69%

SMILES: C[C@@H](Oc1cc(-n2cnc3ccc(OCC4CCN(C)CC4)cc32)sc1C(N)=O)c1ccccc1Cl
- inhibition [1]: 6.08%
- inhibition [2]: 6.84%
- inhibition [3]: 13.6%
- inhibition [4]: 3.55%
- inhibition [5]: 3.8%
- inhibition [6]: 5.44%
- inhibition [7]: 6.37%
- inhibition [8]: 5.29%
- inhibition [9]: 8.54%
- inhibition [10]: 5.69%
- inhibition [11]: 7.87%
- inhibition [12]: 3.89%
- inhibition [13]: 5.6%
- inhibition [14]: 1.74%
- inhibition [15]: 3.79%
- inhibition [16]: 3.1%
- inhibition [17]: 4.03%
- inhibition [18]: 2.66%
- inhibition [19]: 5.46%
- inhibition [20]: -2.62%

SMILES: COc1cc(Nc2ncc3c(C)nc(-c4cccc(C(F)(F)F)c4)n3n2)cc(OC)c1OC
- inhibition [1]: 25.5%
- inhibition [2]: 4.46%
- inhibition [3]: 9.14%
- inhibition [4]: 4.53%
- inhibition [5]: 3.7%
- inhibition [6]: 7.78%
- inhibition [7]: 6.02%
- inhibition [8]: 2.94%
- inhibition [9]: 4.47%
- inhibition [10]: 2.07%
- inhibition [11]: 3.91%
- inhibition [12]: 2.45%
- inhibition [13]: 4.96%
- inhibition [14]: 0.7%
- inhibition [15]: 6.83%
- inhibition [16]: 3.13%
- inhibition [17]: 20.8%
- inhibition [18]: 6%
- inhibition [19]: 28.8%
- inhibition [20]: 2.35%

SMILES: COc1cc(Nc2ncc3c(C)nc(-c4cccc(Oc5ccccc5)c4)n3n2)cc(OC)c1OC
- inhibition [1]: 28.8%
- inhibition [2]: 3.11%
- inhibition [3]: 5.53%
- inhibition [4]: 1.01%
- inhibition [5]: -1.11%
- inhibition [6]: 6.15%
- inhibition [7]: 3.63%
- inhibition [8]: 1.67%
- inhibition [9]: 3.71%
- inhibition [10]: 0.59%
- inhibition [11]: 3.44%
- inhibition [12]: 1.22%
- inhibition [13]: 5.12%
- inhibition [14]: -0.4%
- inhibition [15]: 0.45%
- inhibition [16]: 2.04%
- inhibition [17]: 2.37%
- inhibition [18]: 0.75%
- inhibition [19]: 3.13%
- inhibition [20]: 0.34%

SMILES: CN1CCN(CCCNc2nc3ccc(Oc4ccc(NC(=O)Nc5cc(C(F)(F)F)ccc5F)cc4)cc3[nH]2)CC1
- inhibition [1]: 3.78%
- inhibition [2]: 0.87%
- inhibition [3]: -0.16%
- inhibition [4]: -0.81%
- inhibition [5]: -1.46%
- inhibition [6]: 1.84%
- inhibition [7]: 0.56%
- inhibition [8]: -1.36%
- inhibition [9]: -3.19%
- inhibition [10]: -4.72%
- inhibition [11]: -2.41%
- inhibition [12]: -3.59%
- inhibition [13]: -4.66%
- inhibition [14]: -2.5%
- inhibition [15]: -3.79%
- inhibition [16]: -3.51%
- inhibition [17]: 5.29%
- inhibition [18]: -2.32%
- inhibition [19]: -2.03%
- inhibition [20]: 0.7%
